The structures appear in SMILES notation. About 83,000 compounds went through this panel and 20% of them were active in at least one assay; those are over-represented in the sample as a whole.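 Compound tested at a single concentration for 48 hours in 96-well plates; a percent growth value below 10 was scored as active.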 The source made the active and inactive calls.

The first experiment concerns HCC-2998 colon. In words: NCI-60 one-dose screen, 48 h (100 = growth as untreated, 0 = no growth, -100 = all killed). The following applies: 10 µM unless noted.
For the molecule `CCC(=C(c1ccc(OCCN2CCCCCC2)cc1)c1ccc(OCCN2CCCCCC2)cc1)c1ccc(Cl)cc1`, the growth was -86% (active). On the same count and under the same terms, as for `O=C(/C=C/c1ccccc1)c1cccc(O)c1`, the figure is 111% (inactive). For the molecule `O=C(/C=C/c1cccc(F)c1)c1cccc(OCCCOc2cccc(C(=O)/C=C/c3cccc(F)c3)c2)c1`, the growth is 44.2% (inactive). `Brc1ccc2[nH]cc(-c3nn4cc(-c5nccs5)nc4s3)c2c1`: the growth is 36.7% (inactive). On the same count and under the same terms, for `CN1CCN(c2ccc(Nc3nc(NCCCNS(=O)(=O)c4ccc(F)cc4)c4sccc4n3)cc2)CC1` the value was 74.3% (inactive); for `N#Cc1c(-c2cccs2)cc(-c2cnccn2)nc1SCC(=O)N/N=C/c1ccncc1`, 109% (inactive).

Regarding `CN(C)c1ccc(-c2cc(-c3c[nH]c4ccccc34)nc(N)c2C#N)cc1`, the growth is 49.7% (inactive). On the same count and under the same terms, for `O=C(CSc1nc2ccccc2c(=O)n1-c1ccccc1)N/N=C/c1ccc(Oc2ccc(Br)cc2)cc1` the value was 87.1% (inactive); for `CCc1cc(O)ccc1Nc1cc(-c2ccc(-n3cccn3)cc2)[nH]n1`, 61.5% (inactive). `C#C[C@]1(O)CC[C@H]2[C@@H]3CC=C4c5sc(N(C)c6ccccc6)nc5CC[C@]4(C)[C@H]3CC[C@@]21C`: the growth was 109% (inactive). As for `COc1cc(C(C)=C(c2ccc(OCCN(C)C)cc2)c2ccc(OCCN(C)C)cc2)ccc1F`, the growth is 100% (inactive). Turning to `C#CCN(C)CCCOc1ccc(NCc2ccc(C(=O)NO)cc2)cc1Cl`, the growth was 32.7% (inactive). Still for that read-out and setting: as for `CSc1ccc(C(=NNS(=O)(=O)c2ccc(C)cc2)c2ccc(Cl)cc2)cc1`, the figure is 103% (inactive); as for `Clc1ccc2[nH]cc(-c3nn4cc(-c5cccnc5)nc4s3)c2c1`, 117% (inactive). For `COc1ccc(/C=N/NC(=O)CSc2nc(-c3cnccn3)cc(-c3cccs3)c2C#N)cc1OC`, the growth is 47.3% (inactive).

As for `N#Cc1cnc2ccc(-c3cnc4n[nH]nc4c3)cc2c1N1CCc2cc(F)c(Cl)cc21`, the growth is 22.5% (inactive).

Another experiment deals with KM12 colon. The description is as above. The settings on record: 10 µM unless noted.
Consider `CCOC(=O)c1cnc2c(-c3ccc(Cl)c(Cl)c3)cnn2c1`, for which the growth was 57.5% (inactive). The same measure, in the same setting: as for `CCCc1[nH]c(-c2cc(N)ccc2Cl)c2c1C(=O)CCCC2`, the figure is 93.7% (inactive); as for `O=C(Nc1ccc(N=Cc2c(O)[nH]c3ccccc23)cc1)Nc1ccc(S(=O)(=O)Nc2ncccn2)cc1`, 50.9% (inactive); as for `Cc1ccc(NC(=O)Nc2nc3ccc([N+](=O)[O-])cc3s2)cc1`, -3.91% (active).

For the molecule `COc1ccc(C2C(C#N)=C(/N=C/c3ccc(Cl)cc3)Oc3c2sc2c(C)cccc32)cc1` (stereo unspecified), the growth is 23.1% (inactive). On the same count and under the same terms, as for `Cc1ccc2c(n1)C(=O)C(Cl)=C(Nc1ccc(C(F)(F)F)cc1)C2=O`, the figure is 98.2% (inactive); as for `Brc1cc(-c2cc(-c3ccc4c(c3)OCCO4)[nH]n2)cs1`, 27.7% (inactive); as for `CN(C)c1cccc2c(S(=O)(=O)Nc3cccc(-c4csc(NC(=O)CCCCCN5CCN(CCO)CC5)n4)c3)cccc12`, 88.6% (inactive).

As to `CC1=C(C)C(=O)C(Nc2cccc(C(=O)OC(C)(C)C)c2)=CC1=O`, the growth is 88.7% (inactive). On to `C=C(C)[C@@H]1CC[C@]2(C(=O)O)CC[C@]3(C)[C@H](CC[C@@H]4[C@@]5(C)C/C(=C/c6ccccn6)C(=O)C(C)(C)[C@@H]5CC[C@]43C)[C@@H]12`, for which the growth is 30.6% (inactive). Still for that read-out and setting: as for `Nc1ccc(Nc2ncnc3sc4c(c23)CCN(Cc2ccccc2)C4)cc1`, the figure is 104% (inactive); as for `Cc1ccsc1[C@H]1c2[nH]c3ccccc3c2C[C@H]2C(=O)N(CCCCCCC(=O)NO)CC(=O)N12`, 81.1% (inactive); as for `C=C(C)[C@@H]1CC[C@]2(COCCCNCCCN)CC[C@]3(C)[C@H](CC[C@@H]4[C@@]5(C)CC[C@H](O)C(C)(C)[C@@H]5CC[C@]43C)[C@@H]12`, -65.4% (active). The same measure, in the same setting: as for `C#C[C@]1(O)CC[C@H]2[C@@H]3CC=C4c5sc(NCc6ccccc6)nc5CC[C@]4(C)[C@H]3CC[C@@]21C`, the figure is 18.9% (inactive); as for `Clc1ccc(CSc2nnc(-c3ccc(Cl)cc3)n2-c2ccccc2)cc1`, 92.6% (inactive). Regarding `Cc1ccc(C(=O)CSc2nc3ccccc3c(=O)n2C)cc1`, the growth is 86.7% (inactive). As to `CCn1c2ccc(/C=N/N(C)S(=O)(=O)CCN(C)C)cc2c2cc(/C=N/N(C)S(=O)(=O)CCN(C)C)ccc21`, the growth was 81.4% (inactive). With `CN1CCN(c2ccc(Nc3nc(NCCCNS(=O)(=O)c4ccc(Cl)cc4)c4sccc4n3)cc2)CC1`, the growth was 23.3% (inactive).

For `CCCCCCCCCCCC(=O)NC(C)(C)C(=O)N1CCCC1C(=O)NC(C)(C)C(=O)NC(C)(C)C(=O)N1CCCC1C(=O)NC(C)(C)C(=O)NC(C)(C)C(=O)N1CCCC1C(=O)NC(C)C(=O)NCCC(=O)NC(C)C(=O)NC(C)(C)C(=O)NC(C)(C)C(=O)NC(C)(C)C(=O)NCCC(=O)NC(C)(C)C(=O)NC(C)(C)C(=O)NC(C)(C)C(=O)NC(C)C(=O)NCCC(=O)O` (stereo unspecified), the growth was -98.5% (active). Take `O=C(CCCCCCN1CC(=O)N2[C@@H](c3ccc(Cl)s3)c3[nH]c4ccccc4c3C[C@H]2C1=O)NO`: the growth was 71.9% (inactive). As to `Clc1cccc(/C=N/Nc2nc(N/N=C/c3cccc(Cl)c3)nc(N3CCCCC3)n2)c1`, the growth is 91.1% (inactive). The same measure, in the same setting: as for `COc1ccc(Cn2cc(C#N)c(N)c2C(C)=O)cc1`, the figure is 98.7% (inactive); as for `C#Cc1nc(/C=C\CCCCCCC(=O)NO)cs1`, 41.2% (inactive); as for `CC1(C)CC[C@]2(C(=O)O)CC[C@]3(C)C(=CC[C@@H]4[C@@]5(C)CC[C@H](NOCCCN)C(C)(C)[C@@H]5CC[C@]43C)[C@@H]2C1`, 80.9% (inactive). Same read-out and setting: as for `CCC(=C(c1ccc(OCCN2CCCCCC2)cc1)c1ccc(OCCN2CCCCCC2)cc1)c1ccc(Cl)cc1`, the figure is 4.43% (active); as for `O=C(/C=C/c1ccccc1)c1cccc(O)c1`, 88.8% (inactive); as for `O=C(/C=C/c1cccc(F)c1)c1cccc(OCCCOc2cccc(C(=O)/C=C/c3cccc(F)c3)c2)c1`, 32.6% (inactive).

Turning to `Brc1ccc2[nH]cc(-c3nn4cc(-c5nccs5)nc4s3)c2c1`, the growth was 21% (inactive). On the same count and under the same terms, as for `CN1CCN(c2ccc(Nc3nc(NCCCNS(=O)(=O)c4ccc(F)cc4)c4sccc4n3)cc2)CC1`, the figure is 65.3% (inactive); as for `N#Cc1c(-c2cccs2)cc(-c2cnccn2)nc1SCC(=O)N/N=C/c1ccncc1`, 100% (inactive); as for `CN(C)c1ccc(-c2cc(-c3c[nH]c4ccccc34)nc(N)c2C#N)cc1`, 18.2% (inactive).

In the case of `O=C(CSc1nc2ccccc2c(=O)n1-c1ccccc1)N/N=C/c1ccc(Oc2ccc(Br)cc2)cc1`, the growth was 76.3% (inactive). `CCc1cc(O)ccc1Nc1cc(-c2ccc(-n3cccn3)cc2)[nH]n1`: the growth is 16.6% (inactive).

Consider `C#C[C@]1(O)CC[C@H]2[C@@H]3CC=C4c5sc(N(C)c6ccccc6)nc5CC[C@]4(C)[C@H]3CC[C@@]21C`, for which the growth is 54.6% (inactive). Consider `COc1cc(C(C)=C(c2ccc(OCCN(C)C)cc2)c2ccc(OCCN(C)C)cc2)ccc1F`, for which the growth is 109% (inactive).

`C#CCN(C)CCCOc1ccc(NCc2ccc(C(=O)NO)cc2)cc1Cl`: the growth is 24.2% (inactive). Same read-out and setting: as for `CSc1ccc(C(=NNS(=O)(=O)c2ccc(C)cc2)c2ccc(Cl)cc2)cc1`, the figure is 97.1% (inactive); as for `Clc1ccc2[nH]cc(-c3nn4cc(-c5cccnc5)nc4s3)c2c1`, 98% (inactive); as for `COc1ccc(/C=N/NC(=O)CSc2nc(-c3cnccn3)cc(-c3cccs3)c2C#N)cc1OC`, 51.4% (inactive). On the same count and under the same terms, for `N#Cc1cnc2ccc(-c3cnc4n[nH]nc4c3)cc2c1N1CCc2cc(F)c(Cl)cc21` the value was 17.4% (inactive).

The values are drawn from PubChem BioAssay (NCI).
